Experiment [1] is described as follows: qHTS profiling for inhibitors of Plasmodium falciparum proliferation (AID 504749). Also: nearly all actives have a fitted effect of over 60% in size.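 As to activity, negative = inhibition: 0% = DMSO vehicle and full inhibition = artemisinin control.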 The following applies: P. falciparum in erythrocytes, SYBR Green DNA, 72 h. The gist of the method: (§1)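 In a 72 h erythrocytic culture (37 C, humidified, 5% CO2) at 2.5% hematocrit and 0.3% starting parasitemia, compounds were tested; SYBR Green I in detergent lysis buffer stained parasite DNA overnight.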

Experiment [2] relates to 3D7. The experiment is described as above. The following applies: P. falciparum in erythrocytes, SYBR Green DNA, 72 h; series mostly up to 28.7 µM. Put shortly:
as §1

The test system of experiment [3] is 7G8. Described as above. The settings on record: P. falciparum in erythrocytes, SYBR Green DNA, 72 h; series mostly up to 28.7 µM. The gist of the method:
as §1

The test system of experiment [4] is AA1029. The experiment is described as above. The settings on record: P. falciparum in erythrocytes, SYBR Green DNA, 72 h; series mostly up to 28.7 µM. Put shortly:
as §1

Experiment [5] concerns AS120. The experiment is described as above. The following applies: P. falciparum in erythrocytes, SYBR Green DNA, 72 h; series mostly up to 28.7 µM. Put shortly: as §1
Experiment [6] concerns ATS189. Described as above. The following applies: P. falciparum in erythrocytes, SYBR Green DNA, 72 h; series mostly up to 28.7 µM. Put shortly:
as §1

For experiment [7], the system named is ATS95. The experiment is described as above. The settings on record: P. falciparum in erythrocytes, SYBR Green DNA, 72 h; series mostly up to 28.7 µM. The gist of the method: as §1
Experiment [8] deals with C2A. Described as above. The settings on record: P. falciparum in erythrocytes, SYBR Green DNA, 72 h; series mostly up to 28.7 µM. Put shortly:
as §1

For experiment [9], the system named is CP185. The experiment is described as above. The following applies: P. falciparum in erythrocytes, SYBR Green DNA, 72 h; series mostly up to 28.7 µM. The gist of the method:
as §1

Experiment [10] deals with CP191. Described as above. The following applies: P. falciparum in erythrocytes, SYBR Green DNA, 72 h; series mostly up to 28.7 µM. The gist of the method:
as §1

Experiment [11] relates to CP192. The experiment is described as above. The following applies: P. falciparum in erythrocytes, SYBR Green DNA, 72 h; series mostly up to 28.7 µM. Put shortly: as §1
The test system of experiment [12] is CP194. The description is as above. The following applies: P. falciparum in erythrocytes, SYBR Green DNA, 72 h; series mostly up to 28.7 µM. The gist of the method: as §1
The test system of experiment [13] is CP201. Described as above. The settings on record: P. falciparum in erythrocytes, SYBR Green DNA, 72 h; series mostly up to 28.7 µM. Put shortly:
as §1

Experiment [14] has as its system CP203. Described as above. The settings on record: P. falciparum in erythrocytes, SYBR Green DNA, 72 h; series mostly up to 28.7 µM. Put shortly:
as §1

The test system of experiment [15] is CP211. Described as above. The settings on record: P. falciparum in erythrocytes, SYBR Green DNA, 72 h; series mostly up to 28.7 µM. The gist of the method:
as §1

Experiment [16] has as its system CP215. The experiment is described as above. The settings on record: P. falciparum in erythrocytes, SYBR Green DNA, 72 h; series mostly up to 28.7 µM. Put shortly: as §1
In experiment [17] the test system is CP217. The experiment is described as above. The settings on record: P. falciparum in erythrocytes, SYBR Green DNA, 72 h; series mostly up to 28.7 µM. Put shortly:
as §1

Experiment [18] has as its system CP237. The experiment is described as above. The following applies: P. falciparum in erythrocytes, SYBR Green DNA, 72 h; series mostly up to 28.7 µM. Put shortly:
as §1

In experiment [19] the test system is CP238. The description is as above. The settings on record: P. falciparum in erythrocytes, SYBR Green DNA, 72 h; series mostly up to 28.7 µM. Put shortly:
as §1

Setting [20] is: at 28.7 µM (top of the series), parasite line A.
Setting [21] is: at 28.7 µM (top of the series), parasite line B.
[22] abbreviates: at 12.8 µM (top of the series), parasite line A.
[23] abbreviates: at 12.8 µM (top of the series), parasite line B.

The structures appear in SMILES notation. Inconclusive results are not listed. Values without a mark were called inactive. The source made the active and inactive calls. Calls follow the shape of the dose curve; as a rule, active = well fitted inhibition curve with a large enough effect; inconclusive = small, poorly fitted or top-dose-only effect; inactive = flat fitted curve, though single readings scatter.
Potency is read from the fitted curve at half-maximal effect.

Regarding `CC(=O)Oc1ccc(C)cc1`, the activity, negative = inhibition in experiment [1] (setting [20]) was 9.31%; in [1] (setting [21]), 10.5%. Besides, the Potency result in [2], in experiment [3], in [4], in experiment [5], in experiment [6] and in [7] was “inactive” in each case. The Potency entry in experiment [8], in [9], in experiment [10], in experiment [11], in [12] and in experiment [13] was “inactive” each time. Further, the Potency entry in experiment [14], in experiment [15], in experiment [16], in experiment [17], in [18] and in experiment [19] was “inactive” each time.
Turning to `CCCN(CCC)S(=O)(=O)c1ccc(C(=O)O)cc1`, the activity, negative = inhibition in [1] (setting [20]) is 12.1%; in experiment [1] (setting [21]), 6%. Further, the Potency entry in experiment [2], in [3], in [4], in experiment [5], in experiment [6] and in experiment [7] was “inactive” throughout. Moreover, the Potency result in experiment [8], in experiment [9], in experiment [10], in [11], in experiment [12] and in experiment [13] was “inactive” each time. Besides, the Potency result in [14], in experiment [15], in experiment [16], in [17], in [18] and in [19] was “inactive” in each case.
In the case of `CC(=O)N[C@@H](CCC(=O)O)C(=O)O`, the values for the activity, negative = inhibition in experiment [1] (setting [20]) and in [1] (setting [21]) were 4.59% and 2.94%, respectively. The Potency entry in experiment [2], in [3], in [4], in [5], in experiment [6] and in [7] was “inactive” throughout. For the same compound, the Potency entry in [8], in [9], in experiment [10], in experiment [11], in experiment [12] and in experiment [13] was “inactive” each time. Besides, the Potency result in [14], in experiment [15], in [16], in experiment [17], in [18] and in [19] was “inactive” in each case.
`CCCCNC(=O)NS(=O)(=O)c1ccc(N)cc1`: the activity, negative = inhibition was 5.61% in experiment [1] (setting [20]) and 12.3% in experiment [1] (setting [21]). Also, the Potency result in experiment [2], in experiment [3], in experiment [4], in experiment [5], in [6] and in experiment [7] was “inactive” each time. Further, the Potency entry in [8], in experiment [9], in [10], in experiment [11], in experiment [12] and in experiment [13] was “inactive” in each case. Moreover, the Potency entry in experiment [14], in experiment [15], in experiment [16], in experiment [17], in [18] and in experiment [19] was “inactive” each time.
In the case of `CC(C)Cn1cnc2c1c(=O)n(C)c(=O)n2C`, the activity, negative = inhibition is -14.6% in experiment [1] (setting [20]) and 1.13% in experiment [1] (setting [21]). The Potency entry in experiment [2], in experiment [3], in experiment [4], in experiment [5], in [6] and in experiment [7] was “inactive” in each case. Also, the Potency entry in experiment [8], in [9], in experiment [10], in [11], in [12] and in experiment [13] was “inactive” throughout. Moreover, the Potency result in experiment [14], in [15], in [16], in [17], in [18] and in experiment [19] was “inactive” throughout.
`Cc1c(-c2ccccc2)oc2c(C(=O)OCCN3CCCCC3)cccc2c1=O`: the activity, negative = inhibition in experiment [1] (setting [22]) was 0.972%; in experiment [1] (setting [23]), 6.11%. Further, the Potency entry in experiment [2], in experiment [3], in experiment [4], in experiment [5], in [6] and in [7] was “inactive” in each case. Besides, the Potency entry in [8], in [9], in experiment [10], in [11], in experiment [12] and in experiment [13] was “inactive” in each case. The Potency entry in experiment [14], in experiment [15], in experiment [16], in experiment [17], in experiment [18] and in [19] was “inactive” in each case.
Turning to `CN(C)CCC[C@@]1(c2ccc(F)cc2)OCc2cc(C#N)ccc21`, the results for the activity, negative = inhibition in [1] (setting [20]) and in experiment [1] (setting [21]) were 3.06% and 6.35%, respectively. The Potency result in experiment [2], in experiment [3], in experiment [5], in [6], in experiment [7] and in [8] was “inactive” each time. Besides, the Potency result in experiment [9], in [11], in experiment [12], in [13], in experiment [15] and in experiment [17] was “inactive” in each case. Besides, the Potency entry in experiment [18] and in [19] was “inactive” each time.
With `NS(=O)(=O)c1cc(C(=O)O)cc(N2CCCC2)c1Oc1ccccc1`, the activity, negative = inhibition in experiment [1] (setting [22]) was 5.58%; in experiment [1] (setting [23]), 15.6%. Also, the Potency result in [2], in experiment [3], in [4], in experiment [5], in experiment [6] and in [7] was “inactive” each time. Moreover, the Potency entry in [8], in experiment [9], in experiment [10], in [11], in experiment [12] and in experiment [13] was “inactive” each time. For the same compound, the Potency result in experiment [15], in [16], in [17], in experiment [18] and in experiment [19] was “inactive” in each case.
As for `CNCCCCOc1ccccc1Cc1ccccc1`, the activity, negative = inhibition in experiment [1] (setting [20]) was -10.8%; in experiment [1] (setting [21]) it was -10.9%. Moreover, the Potency entry in experiment [2] and in [11] was “inactive” throughout. Besides, the Potency was 6.31 µM (active) in experiment [3], 5.01 µM (active) in experiment [4], 4.26 µM (active) in [14] and 8.91 µM (active) in [19].
With `COc1cc(C)nc(-n2nc(C)cc2OC)n1`, the activity, negative = inhibition was 3.73% in experiment [1] (setting [22]) and -3.99% in experiment [1] (setting [23]). The Potency entry in experiment [2], in [3], in experiment [4], in [5], in experiment [6] and in experiment [7] was “inactive” in each case. Moreover, the Potency result in experiment [8], in [9], in experiment [10], in experiment [12], in experiment [13] and in [14] was “inactive” each time. Besides, the Potency entry in experiment [15], in [16], in experiment [17], in [18] and in [19] was “inactive” in each case.
Take `CC(=O)NO`: the activity, negative = inhibition is -5.99% in experiment [1] (setting [20]) and 17.5% in [1] (setting [21]). Besides, the Potency entry in experiment [2], in experiment [3], in [4], in experiment [5], in [6] and in experiment [7] was “inactive” each time. Besides, the Potency entry in [8], in [9], in experiment [10], in experiment [11], in experiment [12] and in experiment [14] was “inactive” throughout. Also, the Potency result in experiment [15], in [16], in experiment [17], in experiment [18] and in [19] was “inactive” throughout.
As for `COc1cc(O)c(C(=O)c2ccccc2)cc1S(=O)(=O)O`, the activity, negative = inhibition in experiment [1] (setting [20]) is -0.769%; in [1] (setting [21]), 4.93%. Moreover, the Potency entry in [2], in experiment [4], in experiment [5], in experiment [7], in [8] and in [9] was “inactive” in each case. In addition, the Potency result in experiment [11], in [12], in experiment [13], in experiment [14], in experiment [15] and in experiment [16] was “inactive” each time. The Potency entry in experiment [17], in experiment [18] and in experiment [19] was “inactive” each time. For the same compound, in experiment [3], the Potency was 11.2 µM (active).

For the origin of these results see PubChem BioAssay (NCATS).
